APE1 inh = blocks human APE1 abasic DNA cleavage; P27695; actives 0.35% (n = 350,000); Potency, µM (series often up to 65.8 µM), without a hit: top-dose activity change, negative = inhibition, hits mostly inhibitors; recombinant APE1, TAMRA/BHQ-2 abasic DNA cleavage fluorescence;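 also: plate controls were vehicle for no effect and reference inhibitor for full effect; nearly all actives have a fitted effect of over 55% in size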
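Quantitative HTS: incision of a TAMRA/BHQ-2 double-stranded substrate bearing a tetrahydrofuran abasic site by 0.75 nM APE1 raises fluorescence. Substrate 50 nM final, added after 15 min compound preincubation at room temperature; progress as third-minus-first kinetic read difference.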
POLI inh = blocks human DNA polymerase iota activity; Q9UNA4; Pol iota fluorescent replication assay, 10 min; Potency, µM (titrated, usually from 115 µM), for inactives: top-dose activity, negative = inhibition, hits mostly inhibitors; actives 1% (n = 390,000); AID 588590
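Pol iota at 10 nM preincubated 15 min with compounds at room temperature; reaction started with fluorescent substrate, 50 nM final. Fluorescence read kinetically at 0 and 10 min; buffer-only wells as negative control.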
POLB inh = blocks human DNA polymerase beta activity; AID 485314; Pol beta primer extension/strand displacement, fluorescence kinetic; actives 1.3% (n = 340,000); Potency, µM (doses to about 114 µM), inactives show at the top dose activity change, negative = inhibition, usual class: inhibitors; also: % is scaled to controls: 0 for no effect and ±100 for the full control effect
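Values derive from four-parameter Hill fits of normalized kinetic data: reads at 0 and 10 min following addition of 50 nM substrate to 10 nM Pol beta preincubated 15 min with compound.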
GLS inh = inhibitors of human glutaminase (GLS); actives 0.21% (n = 410,000); Potency, µM (series often up to 45.5 µM), for inactives: top-dose activity change, negative = inhibition, most hits filed as inhibitors; GLS enzymatic activity, qHTS titration; also: % is scaled to controls: 0 for no effect and ±100 for the full control effect
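hKGA in 45 mM KH2PO4 pH 8.2, 0.02% Tween-20 with pin-transferred compounds; 1 mM L-glutamine (stock) plus glutamate oxidase/HRP/Amplex Red coupling added. Fluorescence read initially and after 30 min at RT.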
Pol eta inh-1 = inhibitors of human DNA polymerase eta; recombinant Pol eta, fluorescent DNA replication assay; Potency, µM (highest dose often 114 µM), without a hit: top-dose activity change, negative = inhibition, most hits filed as inhibitors; actives 1.2% (n = 390,000); AID 588591; also: % is scaled to controls: 0 for no effect and ±100 for the full control effect
Target sequence (Q9Y253 whole entry, looked up): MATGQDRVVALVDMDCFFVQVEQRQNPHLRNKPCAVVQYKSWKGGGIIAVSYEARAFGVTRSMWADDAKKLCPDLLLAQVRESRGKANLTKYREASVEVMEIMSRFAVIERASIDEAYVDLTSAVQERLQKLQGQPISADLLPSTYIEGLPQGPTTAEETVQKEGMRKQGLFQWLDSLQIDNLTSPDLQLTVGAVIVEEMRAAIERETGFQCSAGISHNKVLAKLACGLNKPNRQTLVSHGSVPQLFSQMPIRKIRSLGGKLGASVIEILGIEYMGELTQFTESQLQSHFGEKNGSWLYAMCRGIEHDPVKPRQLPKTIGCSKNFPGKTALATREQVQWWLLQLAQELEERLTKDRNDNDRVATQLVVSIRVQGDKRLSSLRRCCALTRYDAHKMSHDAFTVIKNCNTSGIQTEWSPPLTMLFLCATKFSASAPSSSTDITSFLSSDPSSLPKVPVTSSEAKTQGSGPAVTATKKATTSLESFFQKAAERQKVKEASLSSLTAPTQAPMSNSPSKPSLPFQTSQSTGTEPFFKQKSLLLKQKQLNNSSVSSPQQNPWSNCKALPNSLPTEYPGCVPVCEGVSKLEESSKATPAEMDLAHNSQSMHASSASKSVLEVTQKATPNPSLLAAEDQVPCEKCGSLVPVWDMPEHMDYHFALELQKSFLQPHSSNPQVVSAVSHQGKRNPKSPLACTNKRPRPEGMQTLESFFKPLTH
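Pol eta at 10 nM preincubated with compounds 15 min at room temperature; reaction started with fluorescent substrate (50 nM final) and read kinetically at 0 and 10 min.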
Pol kappa inh-1 = DNA polymerase kappa (human) inhibition; actives 0.53% (n = 400,000); Potency, µM (top dose mostly 107 µM), without a hit: at the top dose activity, negative = inhibition, hits mostly inhibitors; purified Pol kappa, fluorescent DNA synthesis assay, 10 min; Q9UBT6; also: % is scaled to controls: 0 for no effect and ±100 for the full control effect
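50 nM final substrate added after 15 min RT preincubation of 10 nM Pol kappa with compound; fluorescence read at 0 and 10 min.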
Pol kappa inh-2 = confirmation of human DNA polymerase kappa inhibitors. actives 76% (n = 920). purified Pol-kappa, fluorescent strand-displacement substrate. Potency, µM, most hits filed as inhibitors. shares compounds with Pol eta inh-1
Pol eta inh-2 = Pol eta (human) inhibition, cherry-pick confirmation; shares compounds with Pol eta inh-1; Pol eta primer extension, TAMRA/BHQ fluorescence, 10 min; Potency, µM, most hits filed as inhibitors; actives 64% (n = 2,600)
Starred values were filed as active, the others as inactive; ? = inconclusive; nt = no result given; ! = a repeat was not active; [ ] = remark or other dose. Only some compounds are listed: those with a hit (about 2.4% of all), similar ones and a draw of the others. Calls follow the shape of the dose curve; as a rule, active = well fitted curve in the direction sought with a large enough effect; inconclusive = small, poorly fitted or top-dose-only effect, or another doubt; inactive = no such curve, though single readings can be large; an effect the other way counts as inactive or inconclusive. Potency is read from the fitted curve at half-maximal effect.

SMILES	APE1 inh	POLI inh	POLB inh	GLS inh	Pol eta inh-1	Pol kappa inh-1	Pol eta inh-2	others
O=C(Nc1cccc(S(=O)(=O)NC2=NCCCCC2)c1)c1cc(-c2ccncc2)nc2ccccc12	2%	-8%	0%	1%	-15%	-20%	nt
O=C(COc1ccccc1)Nc1ccc(S(=O)(=O)NCc2ccco2)cc1	-9%	?	45µM*	0%	18µM*	?	?
Cc1c(NC(=S)N/C(=N/S(=O)(=O)c2ccccc2)c2ccccc2)c(=O)n(-c2ccccc2)n1C	-3%	1%	0%	11%	-8%	7%	nt
CC(C)c1ccc(OCC(=O)Nc2cc(-c3nc4ncccc4o3)ccc2Cl)cc1	nt	-3%	-7%	12%	-8%	-12%	nt
O=C(O)c1cc(-c2ccc(/C=N/Nc3ccc([N+](=O)[O-])cn3)o2)ccc1Cl	11%	?	?	-15%	-16%	-44%	85*	Pol kappa inh-2=75*
Cc1ccc(CSc2nc(-c3ccc(C(C)(C)C)cc3)nc3cc(=O)[nH]n23)cc1	nt	?	?	?	50µM*	?	85*
CCNC(=O)/C(=C\c1ccccc1)NC(=O)/C=C/c1ccccc1	-11%	14%	-1%	-3%	-4%	-13%	nt
COc1ccc(C=NNc2ccc([N+](=O)[O-])cc2S(=O)(=O)Nc2ccccc2C(=O)O)cc1OC	-7%	36%	nt	?	35µM*	-37%	?
Cc1ccc(CC2(OCCN(C)C)CCC(C(C)(C)C)CC2)cc1 (stereo unspecified)	nt	2%	nt	5%	?	-17%	nt
O=C(Nc1ccc(O)cc1)c1ccc2c(c1)C(=O)N(Cc1ccco1)C2=O	-7%	?	1%	10%	14µM*	-28%	67*
O=[N+]([O-])c1cccnc1Nc1ccc(Cl)cc1	nt	nt	nt	-1%	-12%	nt	nt
CC1=NN(c2ccccc2)C(=O)C1C=Nc1ccccc1O (stereo unspecified)	-2%	15%	-1%	16%	-24%	7%	nt
O=C1CS/C(=N\N=C\c2ccco2)N1c1ccccc1	?	?	?	4%	?	?	?	Pol kappa inh-2=?
CCc1ccc(S(=O)(=O)Nc2cc(SCC(=O)O)c(O)c3ccccc23)cc1	1%	5.6µM*	?	-18%	50µM*	?	?
CCOc1ccc(-c2ccc(/C=C3/C(=N)N4C(C)=CSC4=NC3=O)o2)c([N+](=O)[O-])c1	8%	40µM*	35µM*	-5%	14µM*	?	?
COc1ccc([C@H]2CC(=O)c3c(O)cc(O)cc3O2)cc1O	-3%	44%	-20%	22%	-21%	0%	nt
O=C(CCN1C(=O)S/C(=C\c2ccccc2)C1=O)Nc1ccc(S(=O)(=O)Nc2nccs2)cc1	1%	?	?	21%	28µM*	-13%	?
CCc1ccc(NS(=O)(=O)c2ccc3[nH]cc(C(=O)N(C)Cc4ccco4)c(=O)c3c2)cc1	?	?	45µM*!	4%	89µM*	-24%	?
COc1ccc(-c2nn(-c3ccccc3)cc2/C=C2/SC(=S)N(CCC(=O)O)C2=O)cc1	17µM*	?	32µM*	29%	22µM*	-34%	nt	Pol kappa inh-2=17*
Cc1oc2ccc(O)cc2c1C(=O)c1ccc(F)cc1	nt	41%	nt	11%	-24%	-10%	nt
Cc1ccc(S(=O)(=O)/N=C2/NC(=O)/C(=C/c3cc([N+](=O)[O-])ccc3O)S2)cc1	59%	28µM*	-4%	17%	28µM*	?	nt	Pol kappa inh-2=?
O=C(COC(=O)CN1C(=O)c2ccccc2C1=O)Nc1ccccc1	-4%	14%	nt	2%	-15%	-1%	nt
